# Experimental data taken from PubChem BioAssay (EPA / NIEHS).
# Inconclusive results are not listed. Activity calls are given as the source filed them. The calls were made as follows, unless noted: active = hit-call score of the fitted dose curve at least 0.9, where 1 is the maximum; inactive = score below 0.9.
# Legend:
# [1] = molecular target: human RAR-related Orphan Receptor gamma (RORg), RORC (gene 6097) (UniProt P51449); assay: ATG_RORg_TRANS: Attagene TRANS-FACTORIAL HepG2 Assay for human RAR-related Orphan Receptor gamma (RORg) (AID 2283011; active = hit-call score of the fitted dose curve at least 0.9, where 1 is the maximum)
# Chain of human RAR-related Orphan Receptor gamma (RORg), RORC (gene 6097) (P51449 whole entry, looked up, the tested form may be a part): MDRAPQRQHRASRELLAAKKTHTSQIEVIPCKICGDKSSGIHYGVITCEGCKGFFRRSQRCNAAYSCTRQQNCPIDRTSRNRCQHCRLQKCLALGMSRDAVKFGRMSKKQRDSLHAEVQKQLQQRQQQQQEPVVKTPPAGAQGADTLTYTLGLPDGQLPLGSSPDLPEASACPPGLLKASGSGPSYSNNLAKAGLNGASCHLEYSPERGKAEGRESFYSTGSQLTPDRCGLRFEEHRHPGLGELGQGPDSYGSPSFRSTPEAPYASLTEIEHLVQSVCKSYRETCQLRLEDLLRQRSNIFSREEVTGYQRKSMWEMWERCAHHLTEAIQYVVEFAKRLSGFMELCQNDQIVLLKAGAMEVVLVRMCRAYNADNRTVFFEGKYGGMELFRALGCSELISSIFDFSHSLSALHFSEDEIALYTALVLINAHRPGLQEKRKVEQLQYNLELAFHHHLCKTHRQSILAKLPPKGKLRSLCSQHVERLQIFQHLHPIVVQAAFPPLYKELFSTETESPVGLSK
# Procedure, shortened: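 HepG2 cells transiently transfected with GAL4-UAS reporter units and chimeric RORg-Gal4 construct; after 24 h chemical exposure, reporter mRNA measured by RT-PCR with fluorescent capillary electrophoresis, gain of signal fitted against DMSO.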
# [2] = molecular target: human Retinoid X Receptor beta (RXRb), RXRB (gene 6257) (UniProt P28702); assay: ATG_RXRb_TRANS: Attagene TRANS-FACTORIAL HepG2 Assay for human Retinoid X Receptor beta (RXRb) (AID 2283013; active = hit-call score of the fitted dose curve at least 0.9, where 1 is the maximum)
# Chain of human Retinoid X Receptor beta (RXRb), RXRB (gene 6257) (P28702 whole entry, looked up, the tested form may be a part): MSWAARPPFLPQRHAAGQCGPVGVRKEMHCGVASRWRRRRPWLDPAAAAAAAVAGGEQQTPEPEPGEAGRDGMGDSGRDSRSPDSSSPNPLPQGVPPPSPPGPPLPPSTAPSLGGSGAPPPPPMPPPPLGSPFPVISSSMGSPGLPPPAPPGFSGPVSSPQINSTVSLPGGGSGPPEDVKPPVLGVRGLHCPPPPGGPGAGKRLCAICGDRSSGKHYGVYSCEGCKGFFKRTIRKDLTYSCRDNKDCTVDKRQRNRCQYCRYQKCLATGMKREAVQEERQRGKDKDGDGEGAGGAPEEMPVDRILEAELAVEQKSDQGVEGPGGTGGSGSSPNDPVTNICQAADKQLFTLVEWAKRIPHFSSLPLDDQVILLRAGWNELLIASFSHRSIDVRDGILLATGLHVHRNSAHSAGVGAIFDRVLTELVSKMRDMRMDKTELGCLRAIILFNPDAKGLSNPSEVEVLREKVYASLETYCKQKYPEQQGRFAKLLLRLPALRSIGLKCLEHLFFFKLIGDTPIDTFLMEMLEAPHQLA
# Procedure, shortened: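 HepG2 cells transiently transfected with multiplexed reporter units driven by GAL4-UAS and exogenous chimeric NR-Gal4 proteins; treated 24 h. Reporter mRNA measured by RT-PCR, 6-FAM labelling and capillary electrophoresis; gain-of-signal fitted versus DMSO baseline.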
# [3] = molecular target: human Thyroid Receptor alpha (THRa1), THRA (gene 7067) (UniProt P10827); assay: ATG_THRa1_TRANS: Attagene TRANS-FACTORIAL HepG2 Assay for human Thyroid Receptor alpha (THRa1) (AID 2283014; active = hit-call score of the fitted dose curve at least 0.9, where 1 is the maximum)
# Chain of human Thyroid Receptor alpha (THRa1), THRA (gene 7067) (P10827 whole entry, looked up, the tested form may be a part): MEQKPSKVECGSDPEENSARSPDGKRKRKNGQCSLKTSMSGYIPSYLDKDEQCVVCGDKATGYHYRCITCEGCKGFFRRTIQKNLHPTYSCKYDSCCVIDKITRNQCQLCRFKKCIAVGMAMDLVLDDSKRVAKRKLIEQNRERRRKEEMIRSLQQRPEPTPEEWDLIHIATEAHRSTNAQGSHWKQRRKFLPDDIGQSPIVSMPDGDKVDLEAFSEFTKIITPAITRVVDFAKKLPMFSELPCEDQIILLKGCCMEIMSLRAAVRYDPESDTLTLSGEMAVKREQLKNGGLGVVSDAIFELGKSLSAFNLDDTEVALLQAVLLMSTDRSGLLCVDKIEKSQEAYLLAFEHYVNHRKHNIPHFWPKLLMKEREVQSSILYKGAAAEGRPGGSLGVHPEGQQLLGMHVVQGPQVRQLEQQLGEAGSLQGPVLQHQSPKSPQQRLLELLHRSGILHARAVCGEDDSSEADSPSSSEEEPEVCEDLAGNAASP
# Procedure, shortened: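 HepG2 cells transiently transfected with chimeric NR-Gal4 and GAL4-UAS reporter units, dosed 24 h. Reporter mRNA quantified by RT-PCR, fluorescent labeling, HpaI digestion and capillary electrophoresis; gain-of-signal fit versus DMSO.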
# [4] = read-out: E-selectin (Homo sapiens) (UniProt P16581); assay: BSK_3C_Eselectin: BioMAP Diversity Plus: 3C Assay for Eselectin Biomarker Activity (AID 2283015); details: primary human endothelial cells (HUVEC); actives raise or lower the signal;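 as to outcome: cell surface E-selectin protein quantified by ELISA 24 h after dosing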
# Procedure, shortened: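 Primary human umbilical vein endothelial cells (3C system), read 24 h after compound addition; E-selectin measured by ELISA. Bidirectional curve fitting against DMSO baseline; cytotoxicity by parallel SRB total-protein staining.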
# [5] = read-out: Interleukin-1 alpha (IL1a), IL1A (gene 3552); assay: BSK_BE3C_IL1a: BioMAP Diversity Plus: BE3C Assay for Interleukin-1 alpha (IL1a) Biomarker Activity (AID 2283016); details: primary human bronchial epithelial cells; actives raise or lower the signal
# Procedure, shortened: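 Human primary bronchial epithelial cells (BE3C system) were dosed with compound and IL-1a measured by ELISA 24 h later. Activity was fitted bidirectionally against DMSO baseline; cytotoxicity was tracked in parallel cultures by SRB total-protein staining.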
# [6] = read-out: Monocyte Chemoattractant Protein-1 (MCP1), CCL2 (gene 6347); assay: BSK_3C_MCP1: BioMAP Diversity Plus: 3C Assay for Monocyte Chemoattractant Protein-1 (MCP1) Biomarker Activity (AID 2283017); details: primary human endothelial cells (HUVEC); actives raise or lower the signal
# Procedure, shortened: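 Human umbilical vein endothelial cells (3C system) exposed to chemicals for 24 h; MCP-1 quantified by ELISA against the DMSO baseline with bidirectional fitting, and parallel SRB staining used to assess cytotoxicity.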
# [7] = read-out: Human Leukocyte Antigen - DR isotype (HLADR), HLA-DRA (gene 3122); assay: BSK_3C_HLADR: BioMAP Diversity Plus: 3C Assay for Human Leukocyte Antigen - DR isotype (HLADR) Biomarker Activity (AID 2283019); details: primary human endothelial cells (HUVEC); actives raise or lower the signal;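 as to outcome: ELISA of cell-surface HLA-DR on HUVEC 24 h after dosing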
# Procedure, shortened: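 HUVEC monoculture, HLA-DR measured by ELISA 24 h after chemical dosing. Fitted bidirectionally against DMSO baseline; parallel SRB staining assessed cytotoxicity, with 3C proliferation read by SRB at 48 h.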
# [8] = read-out: Interleukin-8 (IL8), CXCL8 (gene 3576); assay: BSK_3C_IL8: BioMAP Diversity Plus: 3C Assay for Interleukin-8 (IL8) Biomarker Activity (AID 2283020); details: primary human endothelial cells (HUVEC); actives raise or lower the signal
# Procedure, shortened: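 Primary human umbilical vein endothelial cells (3C system) were exposed to test chemical for 24 h, then IL-8 was quantified by ELISA. Responses were fitted bidirectionally against DMSO vehicle as baseline.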
# [9] = molecular target: Retinoic acid receptor RXR-alpha (Homo sapiens) (UniProt P19793); assay: ATG_RXRa_TRANS: Attagene TRANS-FACTORIAL HepG2 Assay for human Retinoid X Receptor alpha (RXRa) (AID 2283012; active = hit-call score of the fitted dose curve at least 0.9, where 1 is the maximum)
# Chain of Retinoic acid receptor RXR-alpha (Homo sapiens) (P19793 whole entry, looked up, the tested form may be a part): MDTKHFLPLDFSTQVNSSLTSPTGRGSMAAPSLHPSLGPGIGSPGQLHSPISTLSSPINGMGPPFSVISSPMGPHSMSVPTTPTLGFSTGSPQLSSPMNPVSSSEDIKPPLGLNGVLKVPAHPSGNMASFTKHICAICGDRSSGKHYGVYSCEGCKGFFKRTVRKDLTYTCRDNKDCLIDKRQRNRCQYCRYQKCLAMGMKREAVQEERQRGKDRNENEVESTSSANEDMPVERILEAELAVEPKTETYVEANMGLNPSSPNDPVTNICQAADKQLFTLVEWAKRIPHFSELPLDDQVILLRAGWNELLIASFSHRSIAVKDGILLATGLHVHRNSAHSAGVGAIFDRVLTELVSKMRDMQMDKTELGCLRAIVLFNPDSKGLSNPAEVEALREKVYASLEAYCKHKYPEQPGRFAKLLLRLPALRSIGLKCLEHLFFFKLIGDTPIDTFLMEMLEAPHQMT
# Procedure, shortened: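 HepG2 cells transiently transfected with multiplexed GAL4-UAS reporter units and chimeric NR-GAL4 fusions, dosed 24 h. Reporter mRNA measured by RT-PCR, FAM labelling, HpaI digestion and capillary electrophoresis; gain-of-signal fitted relative to DMSO baseline.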
# [10] = read-out: Monocyte Chemoattractant Protein-1 (MCP1), CCL2 (gene 6347); assay: BSK_4H_MCP1: BioMAP Diversity Plus: 4H Assay for Monocyte Chemoattractant Protein-1 (MCP1) Biomarker Activity (AID 2283018); details: primary human endothelial cells (HUVEC); actives raise or lower the signal
# Procedure, shortened: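 Human umbilical vein endothelial cells (4H system) dosed with chemical; MCP-1 measured by ELISA 24 h after dosing. Bidirectional curve fitting against DMSO negative control as baseline; parallel SRB total-protein staining tracks overt cytotoxicity.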
# Chain of E-selectin (Homo sapiens) (P16581 whole entry, looked up): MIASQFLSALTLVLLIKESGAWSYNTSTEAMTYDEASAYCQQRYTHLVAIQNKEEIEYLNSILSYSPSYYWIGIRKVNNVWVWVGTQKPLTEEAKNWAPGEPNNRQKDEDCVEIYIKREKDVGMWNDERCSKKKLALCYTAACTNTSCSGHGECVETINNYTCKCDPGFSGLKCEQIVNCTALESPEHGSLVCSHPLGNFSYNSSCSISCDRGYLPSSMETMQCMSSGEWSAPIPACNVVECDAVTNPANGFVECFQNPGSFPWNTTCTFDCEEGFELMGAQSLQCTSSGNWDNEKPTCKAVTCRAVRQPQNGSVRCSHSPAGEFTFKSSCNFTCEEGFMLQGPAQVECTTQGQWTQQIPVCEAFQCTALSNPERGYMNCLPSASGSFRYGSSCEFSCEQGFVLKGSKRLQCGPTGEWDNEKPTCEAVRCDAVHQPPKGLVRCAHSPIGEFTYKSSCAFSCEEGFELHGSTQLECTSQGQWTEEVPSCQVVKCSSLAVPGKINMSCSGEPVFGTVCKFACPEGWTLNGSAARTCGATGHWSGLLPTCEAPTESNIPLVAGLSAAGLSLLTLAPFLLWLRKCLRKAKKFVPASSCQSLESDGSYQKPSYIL
SMILES,outcome [1],outcome [2],outcome [3],AC50 [4],outcome [5],AC50 [6],AC50 [7],AC50 [8],outcome [9],outcome [4],outcome [6],outcome [10],outcome [8],outcome [7],AC50 [2]
CO/N=C(/C1=NOCCO1)c1ccccc1Oc1ncnc(Oc2ccccc2Cl)c1F,inactive,inactive,inactive,6.21 µM (active),inactive,20.1 µM (active),9.24 µM (active),20 µM (active),–,–,–,–,–,–,–
CCOc1nc(C(Cl)(Cl)Cl)ns1,inactive,inactive,inactive,–,–,–,13.8 µM (active),–,inactive,inactive,inactive,inactive,inactive,–,–
CS(=O)(=O)c1ccc(C(=O)C2C(=O)CCCC2=O)c([N+](=O)[O-])c1,inactive,inactive,inactive,–,inactive,–,–,–,inactive,inactive,inactive,inactive,inactive,inactive,–
COc1cc(OC)nc(NC(=O)NS(=O)(=O)c2ncccc2OCC(F)(F)F)n1,inactive,inactive,–,–,–,–,–,–,inactive,inactive,inactive,inactive,inactive,inactive,–
CCN(CC)C(=O)C(C)Oc1cccc2ccccc12 (stereo unspecified),inactive,inactive,–,–,–,–,–,–,inactive,inactive,inactive,inactive,inactive,inactive,–
O=P(O)(O)CCCl,inactive,inactive,–,–,–,–,–,–,inactive,inactive,inactive,inactive,inactive,inactive,–
CS(=O)(=O)c1cc(C(F)(F)F)ccc1C(=O)c1cnoc1C1CC1,inactive,inactive,–,–,–,–,–,–,inactive,inactive,inactive,inactive,inactive,inactive,–
N#Cc1c[nH]cc1-c1cccc2c1OC(F)(F)O2,inactive,–,inactive,–,inactive,20 µM (active),20 µM (active),8.82 µM (active),inactive,inactive,–,inactive,–,–,1.68 µM (active)
O=c1n(Cl)c(=O)n(Cl)c(=O)n1Cl,inactive,inactive,–,–,inactive,–,3.97 µM (active),–,inactive,inactive,inactive,inactive,inactive,–,–
CC(C)C1(C)N=C(c2ncccc2C(=O)O)NC1=O (stereo unspecified),inactive,–,–,–,–,–,–,–,inactive,inactive,inactive,inactive,inactive,inactive,–
CCCCC(O)(Cn1cncn1)c1ccc(Cl)cc1Cl (stereo unspecified),inactive,–,–,–,–,–,20 µM (active),–,inactive,inactive,inactive,inactive,inactive,–,–
O=C(Nc1ccccc1-c1ccc(Cl)cc1)c1cccnc1Cl,inactive,inactive,inactive,–,inactive,–,–,–,inactive,inactive,inactive,inactive,inactive,inactive,–
CC(C)Oc1cccc(NC(=O)c2ccccc2C(F)(F)F)c1,inactive,inactive,inactive,–,inactive,–,–,–,inactive,inactive,inactive,inactive,inactive,inactive,–
Cc1cnc(C2=NC(C)(C(C)C)C(=O)N2)c(C(=O)O)c1 (stereo unspecified),inactive,inactive,inactive,–,inactive,–,–,–,inactive,inactive,inactive,inactive,inactive,inactive,–
CCCN(CC)CC1COC2(CCC(C(C)(C)C)CC2)O1 (stereo unspecified),inactive,inactive,inactive,–,inactive,–,6.16 µM (active),–,inactive,inactive,inactive,inactive,inactive,–,–
COP(=S)(OC)SCn1nnc2ccccc2c1=O,inactive,inactive,inactive,–,inactive,–,30.2 µM (active),–,–,inactive,inactive,inactive,inactive,–,–
